Test results from the supplement of paper PMC10849652.
About 7,900 targets were measured; listed, in parts, are those with a hit and a random draw of the rest. About 0.6% of all pairs of compound and target were hits.

Assays:
Experiment in all cases: log2 fold change, soluble protein after heating vs DMSO (PISA); higher = thermal stabilisation; K562 cells, 10 uM, 30 min; active = over 0.2 and 3.5 SD of the protein, either way, in both replicates (recomputed)
saracatinib = compound: CN1CCN(CCOc2cc(OC3CCOCC3)c3c(Nc4c(Cl)ccc5c4OCO5)ncnc3c2)CC1 [saracatinib]
In short: (§1)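 Aliquots of K562 cells (2×10^6 cells/mL) treated with 10 μM compound for 30 min were heated for 3 min over 48°C-58°C. After pooling and extraction in PBS with 0.5% NP-40 at 4°C, soluble protein from a 21,000xg, 90 min spin was quantified by TMTpro 16plex LC-MS/MS with channel sums equalised. Thermal stability is expressed against control samples, from duplicates, as a log2 fold change.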

sotrastaurin = compound: CN1CCN(c2nc(C3=C(c4c[nH]c5ccccc45)C(=O)NC3=O)c3ccccc3n2)CC1 [sotrastaurin]
In short: as §1

alvocidib = compound: CN1CC[C@H](c2c(O)cc(O)c3c(=O)cc(-c4ccccc4Cl)oc23)[C@H](O)C1 [alvocidib]
In short: as §1

Tubastatin A = compound: CN1CCc2c(c3ccccc3n2Cc2ccc(C(=O)NO)cc2)C1 [Tubastatin A]
In short: as §1

[1] = compound: CNC(=O)C1=CC=CC=C1NC2=NC(=NC=C2Cl)NC3=C(C=C(C=C3)N4CCOCC4)OC
In short: as §1

defactinib = compound: CNC(=O)c1ccc(Nc2ncc(C(F)(F)F)c(NCc3nccnc3N(C)S(C)(=O)=O)n2)cc1 [defactinib]
In short: as §1

rucaparib = compound: CNCc1ccc(-c2[nH]c3cc(F)cc4c3c2CCNC4=O)cc1 [rucaparib]
In short: as §1

[2] = compound: CNc1nc(-c2ccc3c(N)n[nH]c3c2)cc(N2C[C@@H](C(=O)NC3CCCCC3)CC[C@H]2C)n1
In short: as §1

encorafenib = compound: COC(=O)N[C@@H](C)CNc1nccc(-c2cn(C(C)C)nc2-c2cc(Cl)cc(NS(C)(=O)=O)c2F)n1 [encorafenib]
In short: as §1

[3] = compound: COC(=O)[C@H](CCSC)NC(=O)C1=C(C=C(C=C1)NC[C@H](CS)N)C2=CC=CC=C2
In short: as §1

Measured: log2 fold change

CDC42SE1 (UniProt Q9NRR8)
Sequence of UniProt Q9NRR8 (Q9NRR8 whole entry, looked up): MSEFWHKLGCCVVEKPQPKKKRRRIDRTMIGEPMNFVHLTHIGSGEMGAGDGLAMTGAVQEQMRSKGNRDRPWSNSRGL
active: Tubastatin A -0.562
inactive: saracatinib 0.074 | sotrastaurin -0.033 | alvocidib -0.019 | [1] 0.228 | defactinib -0.041 | rucaparib 0.087 | [2] 0.01 | encorafenib -0.032 | [3] 0.077

CCNDBP1 (UniProt O95273)
inactive: saracatinib 0.078 | sotrastaurin -0.209 | alvocidib -0.007 | Tubastatin A 0.001 | [1] 0.115 | defactinib -0.107 | rucaparib -0.002 | [2] -0.04 | encorafenib 0.062 | [3] -0.027

CRLF3 (UniProt Q8IUI8)
inactive: saracatinib -0.209 | sotrastaurin -0.124 | alvocidib -0.161 | Tubastatin A 0.054 | [1] 0.051 | defactinib -0.076 | rucaparib 0.026 | [2] 0.036 | encorafenib 0.074 | [3] -0.013

CNOT4 isoform 6 (UniProt O95628)
inactive: saracatinib 0 | sotrastaurin 0.003 | alvocidib -0.095 | Tubastatin A -0.003 | [1] -0.014 | defactinib -0.03 | rucaparib -0.044 | [2] -0.07 | encorafenib -0.023 | [3] -0.015

CHD4 isoform 2 (UniProt Q14839)
inactive: saracatinib -0.006 | sotrastaurin -0.25 | alvocidib -0.135 | Tubastatin A 0.03 | [1] 0 | defactinib -0.247 | rucaparib 0.043 | [2] 0.041 | encorafenib 0.133 | [3] 0.017

COMT (UniProt P21964)
active: Tubastatin A 0.4
inactive: saracatinib -0.046 | sotrastaurin 0.109 | alvocidib 0.004 | [1] 0.008 | defactinib -0.006 | rucaparib -0.018 | [2] 0.029 | encorafenib -0.039 | [3] -0.09

CRKL (UniProt P46109)
active: saracatinib -1.42
inactive: sotrastaurin 0.003 | alvocidib -0.044 | Tubastatin A 0.003 | [1] -0.01 | defactinib -0.052 | rucaparib -0.001 | [2] 0 | encorafenib 0.016 | [3] 0.008

CLASP2 isoform 3 (UniProt O75122)
inactive: saracatinib -0.073 | sotrastaurin -0.232 | alvocidib -0.132 | Tubastatin A 0.016 | [1] -0.041 | defactinib -0.1 | rucaparib 0.015 | [2] 0.035 | encorafenib 0.084 | [3] -0.043

CDK11B (UniProt P21127)
inactive: saracatinib -0.039 | sotrastaurin 0.035 | alvocidib 0.157 | Tubastatin A 0.137 | [1] -0.098 | defactinib -0.162 | rucaparib -0.323 | [2] -0.052 | encorafenib 0.077 | [3] -0.039

CIT isoform 4 (UniProt O14578)
inactive: saracatinib -0.044 | sotrastaurin -0.033 | alvocidib 0.001 | Tubastatin A 0.074 | [1] 0.054 | defactinib -0.034 | rucaparib -0.202 | [2] -0.055 | encorafenib -0.025 | [3] -0.001

CLSPN (UniProt Q9HAW4)
Sequence of UniProt Q9HAW4 (Q9HAW4 whole entry, looked up): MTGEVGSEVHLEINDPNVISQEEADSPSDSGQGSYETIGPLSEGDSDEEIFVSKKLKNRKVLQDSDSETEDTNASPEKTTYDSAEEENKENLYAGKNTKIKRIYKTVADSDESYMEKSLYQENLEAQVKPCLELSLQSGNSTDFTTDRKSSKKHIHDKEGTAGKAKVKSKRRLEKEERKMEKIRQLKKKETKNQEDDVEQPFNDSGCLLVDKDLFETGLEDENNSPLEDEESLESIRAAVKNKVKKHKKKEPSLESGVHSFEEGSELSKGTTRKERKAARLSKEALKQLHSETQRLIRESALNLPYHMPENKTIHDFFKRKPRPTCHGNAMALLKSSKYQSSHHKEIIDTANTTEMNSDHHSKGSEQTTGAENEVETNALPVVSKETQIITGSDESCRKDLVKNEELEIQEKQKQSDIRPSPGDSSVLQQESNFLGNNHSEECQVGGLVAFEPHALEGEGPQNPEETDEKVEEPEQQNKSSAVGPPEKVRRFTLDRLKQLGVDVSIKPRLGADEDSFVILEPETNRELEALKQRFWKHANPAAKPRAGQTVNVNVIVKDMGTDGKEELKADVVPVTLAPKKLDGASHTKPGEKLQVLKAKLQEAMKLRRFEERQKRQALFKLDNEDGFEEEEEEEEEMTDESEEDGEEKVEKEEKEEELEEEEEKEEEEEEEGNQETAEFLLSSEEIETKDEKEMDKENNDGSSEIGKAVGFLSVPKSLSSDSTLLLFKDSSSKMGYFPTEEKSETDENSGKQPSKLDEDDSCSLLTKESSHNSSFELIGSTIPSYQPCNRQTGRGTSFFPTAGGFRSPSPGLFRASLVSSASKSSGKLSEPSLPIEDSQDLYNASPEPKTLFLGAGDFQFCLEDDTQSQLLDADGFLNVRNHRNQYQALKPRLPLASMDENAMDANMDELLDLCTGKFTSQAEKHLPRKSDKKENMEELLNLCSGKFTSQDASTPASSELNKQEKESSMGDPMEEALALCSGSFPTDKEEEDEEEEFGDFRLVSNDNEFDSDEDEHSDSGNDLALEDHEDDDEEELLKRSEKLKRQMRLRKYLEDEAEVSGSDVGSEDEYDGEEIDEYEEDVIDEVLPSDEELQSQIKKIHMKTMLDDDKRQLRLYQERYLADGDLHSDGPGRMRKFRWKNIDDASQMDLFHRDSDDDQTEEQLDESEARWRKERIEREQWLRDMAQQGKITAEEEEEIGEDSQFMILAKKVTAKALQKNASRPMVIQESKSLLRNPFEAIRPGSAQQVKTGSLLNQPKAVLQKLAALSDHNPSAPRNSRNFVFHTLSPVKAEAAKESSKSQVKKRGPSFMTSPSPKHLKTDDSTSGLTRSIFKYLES
inactive: saracatinib 0.076 | sotrastaurin 0.002 | alvocidib -0.102 | Tubastatin A 0.039 | [1] 0.053 | defactinib -0.183 | rucaparib -0.11 | [2] -0.102 | encorafenib 0.031 | [3] 0.047

COQ7 (UniProt Q99807)
inactive: saracatinib 0.024 | sotrastaurin 0.055 | alvocidib 0.009 | Tubastatin A -0.009 | [1] 0.043 | defactinib 0.03 | rucaparib -0.062 | [2] -0.028 | encorafenib -0.058 | [3] 0.059

CDC42BPB (UniProt Q9Y5S2)
inactive: saracatinib -0.089 | sotrastaurin -0.152 | alvocidib 0.009 | Tubastatin A 0.055 | [1] 0.021 | defactinib -0.119 | rucaparib 0.146 | [2] -0.046 | encorafenib -0.029 | [3] -0.032

CRLS1 (UniProt Q9UJA2)
inactive: saracatinib 0.144 | sotrastaurin -0.282 | alvocidib 0.02 | Tubastatin A -0.079 | [1] 0.043 | defactinib -0.088 | rucaparib -0.088 | [2] -0.052 | encorafenib 0.004 | [3] 0.067

CNDP2 (UniProt Q96KP4)
inactive: saracatinib -0.016 | sotrastaurin -0.003 | alvocidib -0.062 | [1] -0.014 | defactinib -0.006 | rucaparib -0.041 | [2] 0.028 | encorafenib 0.001 | [3] 0.124
active: Tubastatin A -0.226

CLUH (UniProt O75153)
inactive: saracatinib -0.032 | sotrastaurin -0.141 | alvocidib -0.006 | Tubastatin A 0.033 | [1] -0.049 | defactinib -0.04 | rucaparib 0.239 | [2] 0.133 | encorafenib -0.044 | [3] -0.046

CLCN3 isoform 2 (UniProt P51790)
Sequence of UniProt P51790 (P51790 whole entry, looked up): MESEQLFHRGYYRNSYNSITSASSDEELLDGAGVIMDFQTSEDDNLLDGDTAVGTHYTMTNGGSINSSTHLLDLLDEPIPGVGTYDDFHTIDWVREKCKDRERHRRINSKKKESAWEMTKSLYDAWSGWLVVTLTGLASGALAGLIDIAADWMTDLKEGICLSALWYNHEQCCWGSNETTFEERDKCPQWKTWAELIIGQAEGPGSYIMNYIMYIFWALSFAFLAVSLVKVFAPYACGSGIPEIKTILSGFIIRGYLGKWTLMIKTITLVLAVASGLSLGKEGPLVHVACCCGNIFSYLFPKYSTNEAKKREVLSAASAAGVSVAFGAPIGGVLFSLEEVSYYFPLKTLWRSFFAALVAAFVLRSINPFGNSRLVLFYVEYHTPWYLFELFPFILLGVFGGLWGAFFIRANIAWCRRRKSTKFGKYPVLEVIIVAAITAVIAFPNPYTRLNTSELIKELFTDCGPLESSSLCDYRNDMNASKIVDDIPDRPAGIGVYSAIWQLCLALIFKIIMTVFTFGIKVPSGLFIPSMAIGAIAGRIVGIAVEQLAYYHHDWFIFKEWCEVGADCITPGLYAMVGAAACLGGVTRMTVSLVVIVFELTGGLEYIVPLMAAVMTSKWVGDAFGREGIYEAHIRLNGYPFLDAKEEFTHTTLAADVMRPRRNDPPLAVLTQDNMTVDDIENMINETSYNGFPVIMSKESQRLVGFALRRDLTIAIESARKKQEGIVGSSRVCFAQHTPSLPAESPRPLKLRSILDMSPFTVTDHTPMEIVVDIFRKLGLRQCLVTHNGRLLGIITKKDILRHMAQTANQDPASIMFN
inactive: saracatinib 0.104 | sotrastaurin -0.002 | alvocidib -0.079 | Tubastatin A -0.06 | [1] -0.018 | defactinib -0.009 | rucaparib -0.002 | [2] -0.015 | encorafenib -0.027 | [3] -0.014

COX15 (UniProt Q7KZN9)
active: rucaparib -0.236
inactive: saracatinib 0.071 | sotrastaurin 0.004 | alvocidib -0.015 | Tubastatin A -0.009 | [1] -0.008 | defactinib -0.003 | [2] -0.017 | encorafenib 0.023 | [3] 0.002

CKB (UniProt P12277)
inactive: saracatinib -0.041 | sotrastaurin 0.019 | alvocidib -0.089 | Tubastatin A -0.004 | [1] -0.016 | defactinib -0.006 | rucaparib -0.059 | [2] 0.043 | encorafenib 0.015 | [3] -0.011

CCDC59 (UniProt Q9P031)
inactive: saracatinib -0.222 | sotrastaurin 0.023 | alvocidib 0.267 | Tubastatin A 0.127 | [1] 0.007 | defactinib 0.309 | rucaparib 0.029 | [2] 0.05 | encorafenib 0.026 | [3] -0.015

CHERP (UniProt Q8IWX8)
inactive: saracatinib 0.045 | sotrastaurin -0.167 | alvocidib -0.143 | Tubastatin A 0.119 | [1] -0.006 | defactinib -0.29 | rucaparib 0.022 | [2] -0.046 | encorafenib 0.058 | [3] 0.002

CMTM3 (UniProt Q96MX0)
inactive: saracatinib -0.006 | sotrastaurin -0.01 | alvocidib -0.022 | Tubastatin A -0.012 | [1] -0.019 | defactinib -0.096 | rucaparib 0.129 | [2] -0.075 | encorafenib -0.072 | [3] 0.05

CLUH, A0A494C0R8
inactive: saracatinib -0.037 | sotrastaurin -0.058 | alvocidib -0.009 | Tubastatin A -0.088 | [1] 0.09 | defactinib -0.068 | rucaparib 0.16 | [2] 0.138 | encorafenib 0.032 | [3] 0.102

CSE1L (UniProt P55060)
inactive: saracatinib 0.032 | sotrastaurin -0.076 | alvocidib -0.069 | Tubastatin A -0.033 | [1] 0.016 | defactinib -0.092 | rucaparib -0.059 | [2] -0.057 | encorafenib 0.022 | [3] -0.013

CDK5RAP1 (UniProt Q96SZ6)
inactive: saracatinib 0.192 | sotrastaurin 0.072 | alvocidib -0.077 | [1] 0.044 | defactinib 0.022 | rucaparib 0.035 | [2] 0.057 | encorafenib 0.053 | [3] -0.048
active: Tubastatin A -0.238

CSNK2A2 (UniProt P19784)
inactive: saracatinib 0.029 | sotrastaurin 0.024 | alvocidib -0.041 | Tubastatin A -0.042 | [1] 0.214 | defactinib -0.067 | rucaparib -0.123 | [2] -0.017 | encorafenib -0.039 | [3] -0.052

CPQ (UniProt Q9Y646)
Sequence of UniProt Q9Y646 (Q9Y646 whole entry, looked up): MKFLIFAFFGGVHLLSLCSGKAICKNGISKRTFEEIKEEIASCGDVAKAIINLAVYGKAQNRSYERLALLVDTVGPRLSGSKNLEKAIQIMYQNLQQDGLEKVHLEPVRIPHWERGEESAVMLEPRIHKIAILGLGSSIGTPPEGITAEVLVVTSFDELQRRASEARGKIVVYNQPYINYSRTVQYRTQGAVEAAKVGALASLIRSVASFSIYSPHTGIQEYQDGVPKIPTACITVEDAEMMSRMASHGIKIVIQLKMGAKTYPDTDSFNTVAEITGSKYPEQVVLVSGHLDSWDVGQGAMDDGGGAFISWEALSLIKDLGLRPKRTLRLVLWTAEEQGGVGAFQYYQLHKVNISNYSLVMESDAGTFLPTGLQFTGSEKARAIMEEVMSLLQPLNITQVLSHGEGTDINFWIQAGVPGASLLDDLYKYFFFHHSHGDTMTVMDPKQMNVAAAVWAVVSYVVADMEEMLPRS
inactive: saracatinib 0.039 | sotrastaurin -0.012 | alvocidib 0.045 | Tubastatin A 0.02 | [1] -0.049 | defactinib -0.035 | rucaparib -0.042 | [2] -0.031 | encorafenib 0.008 | [3] 0.006

CNOT1 (UniProt A5YKK6)
Sequence of UniProt A5YKK6 (A5YKK6 whole entry, looked up): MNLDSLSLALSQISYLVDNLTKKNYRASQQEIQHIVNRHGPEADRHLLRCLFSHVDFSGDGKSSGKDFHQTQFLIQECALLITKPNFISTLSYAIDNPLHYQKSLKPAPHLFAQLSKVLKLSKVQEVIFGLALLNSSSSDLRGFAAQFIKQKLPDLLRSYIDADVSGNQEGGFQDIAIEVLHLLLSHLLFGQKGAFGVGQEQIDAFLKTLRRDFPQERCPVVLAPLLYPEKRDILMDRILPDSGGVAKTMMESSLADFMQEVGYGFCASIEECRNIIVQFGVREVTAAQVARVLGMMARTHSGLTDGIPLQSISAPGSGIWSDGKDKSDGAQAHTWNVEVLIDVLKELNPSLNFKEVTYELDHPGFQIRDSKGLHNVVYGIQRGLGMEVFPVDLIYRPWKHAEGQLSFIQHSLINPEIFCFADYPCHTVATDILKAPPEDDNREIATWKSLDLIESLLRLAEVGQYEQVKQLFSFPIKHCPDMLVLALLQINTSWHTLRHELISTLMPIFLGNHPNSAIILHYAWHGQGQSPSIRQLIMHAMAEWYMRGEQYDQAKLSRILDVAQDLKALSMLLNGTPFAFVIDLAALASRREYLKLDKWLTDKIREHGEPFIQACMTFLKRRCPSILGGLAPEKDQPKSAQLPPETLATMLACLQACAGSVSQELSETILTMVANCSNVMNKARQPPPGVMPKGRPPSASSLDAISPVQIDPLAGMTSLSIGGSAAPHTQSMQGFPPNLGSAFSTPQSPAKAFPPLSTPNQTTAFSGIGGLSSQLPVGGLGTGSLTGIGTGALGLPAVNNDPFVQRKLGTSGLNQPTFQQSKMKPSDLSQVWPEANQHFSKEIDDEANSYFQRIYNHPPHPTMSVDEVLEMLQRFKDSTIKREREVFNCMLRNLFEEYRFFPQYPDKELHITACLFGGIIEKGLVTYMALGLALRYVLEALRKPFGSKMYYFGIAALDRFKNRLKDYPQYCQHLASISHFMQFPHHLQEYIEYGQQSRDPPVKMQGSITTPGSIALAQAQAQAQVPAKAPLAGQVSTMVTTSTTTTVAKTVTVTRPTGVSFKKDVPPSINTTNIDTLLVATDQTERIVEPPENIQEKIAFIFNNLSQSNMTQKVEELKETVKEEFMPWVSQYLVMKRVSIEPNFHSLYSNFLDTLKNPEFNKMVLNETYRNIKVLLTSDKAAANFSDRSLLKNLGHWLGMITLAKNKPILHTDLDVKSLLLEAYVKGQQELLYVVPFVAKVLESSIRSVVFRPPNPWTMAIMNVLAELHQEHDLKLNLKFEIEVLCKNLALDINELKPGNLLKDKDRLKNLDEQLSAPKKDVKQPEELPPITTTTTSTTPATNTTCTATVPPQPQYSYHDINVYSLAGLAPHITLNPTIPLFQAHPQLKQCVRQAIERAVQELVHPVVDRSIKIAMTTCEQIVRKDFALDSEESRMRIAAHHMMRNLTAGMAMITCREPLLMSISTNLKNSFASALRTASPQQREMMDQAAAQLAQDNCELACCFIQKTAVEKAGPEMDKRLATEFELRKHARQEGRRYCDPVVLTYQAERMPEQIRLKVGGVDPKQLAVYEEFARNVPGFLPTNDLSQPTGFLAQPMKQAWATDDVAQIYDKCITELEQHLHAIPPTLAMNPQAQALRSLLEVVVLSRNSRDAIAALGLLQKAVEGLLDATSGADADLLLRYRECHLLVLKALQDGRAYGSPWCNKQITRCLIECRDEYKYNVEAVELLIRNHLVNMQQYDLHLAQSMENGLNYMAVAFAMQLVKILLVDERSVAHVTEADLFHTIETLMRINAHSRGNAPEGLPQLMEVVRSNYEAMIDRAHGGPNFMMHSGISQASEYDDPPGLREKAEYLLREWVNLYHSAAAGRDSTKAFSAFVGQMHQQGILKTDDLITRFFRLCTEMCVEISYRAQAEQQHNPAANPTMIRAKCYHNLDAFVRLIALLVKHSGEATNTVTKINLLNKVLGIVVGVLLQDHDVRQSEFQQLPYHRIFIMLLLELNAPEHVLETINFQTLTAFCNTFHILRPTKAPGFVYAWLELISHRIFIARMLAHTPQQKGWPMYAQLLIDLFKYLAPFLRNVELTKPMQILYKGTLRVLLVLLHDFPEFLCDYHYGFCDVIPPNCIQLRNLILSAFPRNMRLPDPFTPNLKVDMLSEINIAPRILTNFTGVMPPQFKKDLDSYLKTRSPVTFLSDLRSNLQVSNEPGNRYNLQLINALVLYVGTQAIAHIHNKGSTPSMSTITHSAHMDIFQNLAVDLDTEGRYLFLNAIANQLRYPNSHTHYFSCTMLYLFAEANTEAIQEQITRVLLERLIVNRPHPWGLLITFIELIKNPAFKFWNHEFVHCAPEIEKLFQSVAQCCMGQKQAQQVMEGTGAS
inactive: saracatinib -0.025 | sotrastaurin -0.087 | alvocidib -0.051 | Tubastatin A -0.003 | [1] 0.03 | defactinib -0.057 | rucaparib 0.077 | [2] 0.024 | encorafenib 0.074 | [3] -0.031

CCAR2 isoform 2 (UniProt Q8N163)
active: defactinib -0.42
inactive: saracatinib -0.102 | sotrastaurin -0.231 | alvocidib -0.254 | Tubastatin A 0.122 | [1] -0.083 | rucaparib -0.106 | [2] 0.031 | encorafenib -0.011 | [3] 0

CPSF1 (UniProt Q10570)
inactive: saracatinib 0.024 | sotrastaurin -0.01 | alvocidib 0.045 | Tubastatin A -0.02 | [1] -0.05 | defactinib 0.038 | rucaparib 0.018 | [2] -0.061 | encorafenib -0.048 | [3] -0.032

CMTR1 (UniProt Q8N1G2)
inactive: saracatinib 0.009 | sotrastaurin 0.018 | alvocidib -0.053 | Tubastatin A -0.052 | [1] 0.045 | defactinib -0.026 | rucaparib 0.003 | [2] 0.099 | encorafenib 0.06 | [3] -0.091
